# Bioassay records deposited in PubChem by National Center for Advancing Translational Sciences (NCATS).
# In the library only some 2.7% were active in any assay of this set; here they are far more common.
# mIDH1 inhibitor: human IDH1 R132H inhibition | O75874 | IDH1-R132H enzyme, NADPH consumption, diaphorase/resazurin fluorescence | Potency, µM (doses to about 76.6 µM), for inactives: at the highest dose activity change, negative = inhibition, hits mostly inhibitors | 390,000 compounds, 0.093% hits | AID 602179; further: potency means the concentration at half of the fitted maximal effect; on the % scale 0 is the no-effect control and ±100 the full control effect; nearly all actives have a fitted effect of over 65% in size
#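 IDH1-R132H (0.5 ug/mL dispensed) in pH 7.5 Tris buffer was preincubated 30 min with compound, then given a substrate mix of 0.016 mM NADPH and 2 mM alpha-KG for 80 min at room temperature; remaining NADPH was read by diaphorase/resazurin fluorescence.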
# GLP-1R agonist: activates the human GLP-1 receptor; HEK293 GLP-1R CRE-luciferase, luminescence, 4-6 h; cells express a hypersensitive GLP-1R form; 380,000 compounds, 0.007% hits; P43220; AID 624172; Potency, µM (series often up to 45.6 µM), for inactives: at the highest dose activation, most hits filed as activators; further: potency means the concentration at half of the fitted maximal effect; % of control where 0% means no effect
# GLP1R inv ag: inverse agonists of human GLP-1 receptor; P43220; HEK293 GLP-1R CRE-luciferase, luminescence, 24 h; GLP-1R form is constitutively active; Potency, µM (highest dose often 38.3 µM), for inactives: top-dose activity change, negative = inhibition, most hits filed as inhibitors; 410,000 compounds, 1.6% hits; further: potency means the concentration at half of the fitted maximal effect; on the % scale 0 is the no-effect control and ±100 the full control effect; nearly all actives have a fitted effect of over 55% in size
#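 Assay principle: reduced luminescence from a cAMP-responsive reporter in HEK293 cells co-expressing a constitutively active GLP-1R. Conditions: 24 hr compound incubation, 37 deg C, 5% CO2.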
# TrxR1 substrate: substrates of rat thioredoxin reductase 1. Potency, µM (highest dose often 114 µM), inactives show top-dose activity change, negative = substrate turnover. O89049. 390,000 compounds, 0.01% hits. purified TrxR1 substrate turnover, NADPH consumption readout; further: potency means the concentration at half of the fitted maximal effect; on the % scale 0 is the no-effect control and ±100 the full control effect; nearly all actives have a fitted effect of over 50% in size
# Target sequence (O89049 whole entry, looked up): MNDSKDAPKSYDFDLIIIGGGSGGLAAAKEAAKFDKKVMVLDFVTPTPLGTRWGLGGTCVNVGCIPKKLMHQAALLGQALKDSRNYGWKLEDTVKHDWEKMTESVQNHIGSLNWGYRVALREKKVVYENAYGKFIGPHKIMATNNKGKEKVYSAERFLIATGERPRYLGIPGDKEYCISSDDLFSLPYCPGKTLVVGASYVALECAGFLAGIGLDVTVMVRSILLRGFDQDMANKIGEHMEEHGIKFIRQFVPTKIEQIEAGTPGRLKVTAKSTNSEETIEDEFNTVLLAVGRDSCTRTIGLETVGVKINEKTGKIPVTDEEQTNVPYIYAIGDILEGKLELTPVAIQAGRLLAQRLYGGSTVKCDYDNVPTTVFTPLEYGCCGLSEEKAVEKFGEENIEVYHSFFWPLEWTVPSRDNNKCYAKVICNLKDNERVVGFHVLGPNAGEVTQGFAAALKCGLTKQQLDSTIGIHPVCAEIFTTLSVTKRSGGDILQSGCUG
#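 Rat TrxR1, dispensed at 90 nM, was prereduced with 400 uM NADPH (final) for 5 min at ~22 deg C, then incubated with compound 15 min before 400 uM selenite. A first-read NADPH fluorescence drop versus no-compound background flagged substrates.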
# GLP1R cytotox: cytotoxicity in counter-screen for GLP-1R inverse agonists; HEK293 cAMP-luciferase reporter cells, luminescence, 24 h; Potency, µM (highest dose often 38.3 µM), inactives show at the top dose activity change, negative = inhibition, hits mostly inhibitors; 410,000 compounds, 0.13% hits; AID 624418;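 further: loss of luciferase light is scored as toxicity; potency means the concentration at half of the fitted maximal effect; on the % scale 0 is the no-effect control and ±100 the full control effect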
#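 Luminescence readout: signal drop marks cytotoxicity. Plated cells grew 12 h at 37 °C, 5% CO2, received 23 nL compound for 24 h, then got luciferase reagent, read after 12 min at RT.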
# TrxR1 inh: rat TrxR1 inhibition | recombinant rTrxR1, NADPH fluorescence consumption, selenite substrate | O89049 | Potency, µM (doses to about 114 µM), for the others: top-dose activity change, negative = inhibition, actives largely listed as inhibitors | AID 588453 | 390,000 compounds, 1% hits; further: potency means the concentration at half of the fitted maximal effect; on the % scale 0 is the no-effect control and ±100 the full control effect; nearly all actives have a fitted effect of over 65% in size
#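 Rat TrxR1 (90 nM in the dispensed reagent) was pre-reduced with 400 uM NADPH for 5 min at room temperature, then incubated with compound for 15 min. After 400 uM selenite was added, NADPH fluorescence (Ex 340/Em 450 nm) was followed for 8 min.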
# IDH1 autofl: counter-screen for mutant IDH1 inhibitors: fluorescence interference; Resorufin detection reagent fluorescence interference, cell-free; 750 tested, under 10 active; shares compounds with mIDH1 inhibitor; inhibition of signal, % at 51.2 µM;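 further: 0% = wells with normal resorufin and full inhibition = wells lacking resorufin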
# IDH1 WT: selectivity of mutant IDH1 inhibitors: human wild-type IDH1; shares compounds with mIDH1 inhibitor; WT IDH1 enzyme, NADPH diaphorase/resazurin fluorescence; Potency, µM (doses to about 115 µM), for inactives: at the top dose activity change, negative = inhibition, most hits filed as inhibitors; 750 compounds, 9% hits;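 further: potency means the concentration at half of the fitted maximal effect; 0% = full WT IDH1 enzyme control and full inhibition = no enzyme wells; nearly all actives have a fitted effect of over 55% in size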
# mIDH1 confirm: confirmation of human mutant IDH1 inhibitors | shares compounds with mIDH1 inhibitor | IDH1 R132H enzyme, NADPH diaphorase/resazurin fluorescence | Potency, µM (series often up to 76.6 µM), for inactives: at the top dose activity change, negative = inhibition, most hits filed as inhibitors | 750 compounds, 83% hits | AID 624002; further: potency means the concentration at half of the fitted maximal effect; nearly all actives have a fitted effect of over 50% in size
# An asterisk follows results filed as active; ? = inconclusive; / = not tested or not shown; [ ] = dose if it differs, or a comment. The call rests on the fitted dose curve; in most records, active means well fitted curve in the direction sought with a large enough effect; inconclusive means small, poorly fitted or top-dose-only effect, or another doubt; inactive means no such curve, though single readings can be large; an effect the other way counts as inactive or inconclusive.
SMILES,mIDH1 inhibitor,GLP-1R agonist,GLP1R inv ag,TrxR1 substrate,GLP1R cytotox,TrxR1 inh,IDH1 autofl,IDH1 WT,mIDH1 confirm
C[C@H](CO)N1C[C@H](C)[C@@H](CN(C)Cc2ccc(Cl)c(Cl)c2)Oc2c(NC(=O)C3CC3)cccc2C1=O,?,5%,?,-3%[57.1 µM],7%,8%[57.1 µM],-4,-9%,25µM*
CC(=O)C1=C(c2ccc(Cl)c(Cl)c2)N(C(C)=O)n2cnnc2S1,45µM*,/,?,6%[57.1 µM],?,?,-9,432%,20µM*
CN(C)c1ccc2c(=O)cc[nH]c2c1,/,-2%,26%,/,-10%,/,/,/,/
COc1ccc(OC)c(-c2nnc3n2N=C(c2ccc(OC)c(OC4CCCC4)c2)CS3)c1,/,17%,/,-4%[57.1 µM],/,2%[57.1 µM],0,2%,14µM*
O=C(O)c1ccccc1NS(=O)(=O)c1ccc(N/N=C/c2cccc(O)c2O)c([N+](=O)[O-])c1,41µM*,-4%,0%,-19%,?,?,8,?,14µM*
CCN(C(=O)c1cc2c(=O)[nH]c3ccc(C)cc3c2s1)c1cccc(C)c1,21µM*,7%,-5%,11%,-6%,-6%,-3,10%,22µM*
Cn1c2ccccc2c2ccc3c(c21)C(=O)C=CC3=O,23µM*,-4%,21%,15%[11.4 µM],-22%,-71%[57.1 µM],0,-30%,10µM*
COc1cccc(-c2nc(SCC(=O)NCC3CCCO3)c(-c3ccc(Cl)cc3)[nH]2)c1 (stereo unspecified),-3%,/,?,-5%,2%,4%,/,/,/
COc1cccc(CNC(=O)CN(c2ccc(C(C)C)cc2)S(=O)(=O)c2c(C)noc2C)c1,3%,0%,-11%,-14%,-6%,12%,/,/,/
Cc1ccc(C(C(=O)NC2CCCC2)N(C(=O)Cc2cccs2)c2cccc(C)c2C)o1 (stereo unspecified),9.3µM*,2%,-1%,-11%,-22%,11%,2,5%,6.3µM*
Nc1sc2c(c1C(=O)c1ccccc1)CCCC2,-7%,0%,18%,-9%,-9%,?,/,/,/
CN(C1=C(N2CCCCC2)C(=O)c2ccccc2C1=O)c1ccccc1,?,7%,?,2%,?,?,-3,2%,?
CC(=O)c1ccc2c(c1)C1C=CCC1C(c1ccncc1)N2 (stereo unspecified),-8%,5%,0%,-9%,14%,?,/,/,/
Cc1ccc2[nH]c(=O)c3cc(C(=O)N(C)c4ccc(C)c(C)c4)sc3c2c1,52µM*,0%,-10%,0%,3%,3%,0,-12%,16µM*
CN(CC(=O)O)c1ccc(/C=C/c2ccnc3ccccc23)cc1,/,/,/,-3%,/,-1%,/,/,/
CCOC(=O)c1c(CSC(=N)N)n(C)c2cc(Br)c(OC(C)=O)cc12,?,1%,-18%,2%[11.4 µM],?,8%[11.4 µM],-9,2%,14µM*
C/C(=N\NC(=O)c1ccc(Cl)c(Cl)c1)c1ccccn1,-1%,7%,?,6%,?,14%,/,/,/
CC1CCN(c2nn3c(=O)c(C(=O)NCCc4ccc(Cl)cc4)cnc3s2)CC1,-10%,/,7%,7%[57.1 µM],1%,22%[57.1 µM],/,/,/
Cc1cc(NC(=O)CCC(=O)N(c2ccc(F)cc2)C(C(=O)NC2CCCC2)c2ccccc2)no1 (stereo unspecified),?,8%,-3%,4%,-11%,11%,2,5%,40µM*
CC(C)=NNc1nc2c(c(=O)[nH]c(=O)n2C)n1CCc1ccccc1,-6%,12%,-1%,15%,-16%,-8%,/,/,/
CCOc1ccc(C2C(=O)N(C3CCCCC3)CC(=O)N2C2CCCC2)cc1OC (stereo unspecified),22%,/,-1%,3%[57.1 µM],0%,10%[57.1 µM],/,/,/
Cc1ccccc1N=C1c2cc([N+](=O)[O-])ccc2-c2ncccc21,?,1%,3%,-10%,-5%,-13%,-2,0%,22µM*
COc1ccc(N(C(=O)c2snc(C(N)=O)c2N)C(C(=O)NC2CCCCC2)c2ccc(C)o2)cc1 (stereo unspecified),?,14%,?,7%,-7%,-17%,2,2%,?
Cc1[nH]c2ccccc2c1C(c1c(C)[nH]c2ccccc12)c1c(C)[nH]c2ccccc12,/,/,/,-2%,/,-19%,/,/,/
COc1ccc(C2NC(c3ccc(OC)c(OC)c3OC)C(C)C(=O)C2C)c(OC)c1OC (stereo unspecified),-3%,5%,3%,-6%,-16%,-1%,/,/,/
COc1ccc2c(c1)c1ccc3c(c1n2C)C(=O)C=CC3=O,35µM*,-4%,7%,17%[57.1 µM],-4%,?,0,138%,22µM*
Cc1cc(Nc2ccc(C)c(C)c2)c2ccccc2n1,-2%,3%,?,1%,?,11%,/,/,/
O=C(COC(=O)c1ccc(F)c([N+](=O)[O-])c1)NC(=O)NCc1ccccc1,46µM*,-63%,?,-4%,?,?,-8,-14%,28µM*
CCn1c(=O)c2cc(C(=O)N(C)c3cc(C)ccc3C)sc2c2ccccc21,?,4%,11%,0%,14%,20%,-1,-5%,20µM*
Cc1ccc(CNC(=O)c2cc3c(s2)-c2c(C)cccc2OC3)cc1,20%,/,-9%,152%,2%,77%,/,/,/
